Screening data as filed in PubChem BioAssay.
CHT block – inhibits the human high affinity choline transporter. CHT-expressing cells, membrane potential dye, choline response; hits give low values. AID 488975. B-score at 10 µM. 0.86% of 310,000 active;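 active means B-score over 3 SD under the library average, and starting fluorescence ratio not unusually high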;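 further: choline stimulus applied at its EC90 after an EC20 pre-addition; B-score computed on integrated fluorescence ratio after choline addition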
ANO1 activ – activators or potentiators of mouse TMEM16A chloride channel. AID 623877. HEK293 TMEM16A/YFP-H148Q/I152L, iodide quench fluorescence; hits give low values. B-score at 10 µM. 0.3% of 340,000 active;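 active means fluorescence-ratio B-score plate-corrected deviation score at least 3 library SD below zero, with starting fluorescence score within 5 deviations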;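 further: channel opened by trigger with iodide after compound preincubation; score built on the fluorescence ratio of max minus min over baseline; more negative score means more quench and so TMEM16A activation or potentiation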
Target sequence (Q8BHY3 whole entry, looked up): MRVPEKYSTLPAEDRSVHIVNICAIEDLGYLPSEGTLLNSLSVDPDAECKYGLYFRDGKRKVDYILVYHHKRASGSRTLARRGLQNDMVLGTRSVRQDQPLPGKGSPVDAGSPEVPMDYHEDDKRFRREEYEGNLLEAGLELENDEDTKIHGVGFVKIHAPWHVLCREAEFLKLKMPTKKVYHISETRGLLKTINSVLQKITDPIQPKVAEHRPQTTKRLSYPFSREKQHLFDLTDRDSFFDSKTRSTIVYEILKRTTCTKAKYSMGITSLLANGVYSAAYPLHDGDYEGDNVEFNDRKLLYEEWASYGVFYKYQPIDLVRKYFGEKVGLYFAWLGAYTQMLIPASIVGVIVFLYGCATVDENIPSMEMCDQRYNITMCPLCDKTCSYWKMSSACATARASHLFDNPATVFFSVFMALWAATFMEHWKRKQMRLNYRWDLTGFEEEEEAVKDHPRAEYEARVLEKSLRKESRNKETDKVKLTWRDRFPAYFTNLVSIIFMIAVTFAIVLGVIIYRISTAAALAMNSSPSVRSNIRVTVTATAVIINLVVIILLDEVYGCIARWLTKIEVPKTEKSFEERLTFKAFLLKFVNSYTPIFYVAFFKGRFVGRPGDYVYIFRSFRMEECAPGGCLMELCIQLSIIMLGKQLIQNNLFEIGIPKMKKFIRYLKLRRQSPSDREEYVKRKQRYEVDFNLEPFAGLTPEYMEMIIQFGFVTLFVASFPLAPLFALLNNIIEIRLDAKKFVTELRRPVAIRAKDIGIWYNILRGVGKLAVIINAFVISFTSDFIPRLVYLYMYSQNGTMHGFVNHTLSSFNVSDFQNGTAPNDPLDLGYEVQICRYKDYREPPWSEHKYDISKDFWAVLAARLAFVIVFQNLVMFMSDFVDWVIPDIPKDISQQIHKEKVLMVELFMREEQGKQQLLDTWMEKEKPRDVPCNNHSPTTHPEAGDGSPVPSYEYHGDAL
ANO1 block – inhibitors of mouse TMEM16A calcium-activated chloride channel. 1.2% of 310,000 active. AID 588511. HEK293 TMEM16A/YFP iodide influx fluorescence, ionomycin. normalized B-score (activity score, 25-100; higher = stronger inhibition) at 10 µM;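 active means ratio plate-corrected score three or more library SD toward inhibition, starting fluorescence score within five deviations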;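 further: score derived from kinetic fluorescence span divided by baseline fluorescence per well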
IDE cell inh – cellular human IDE inhibition; HEK cells, FAbetaB cleavage, fluorescence polarization; inhibition, % at 5.59 µM; 0.41% of 320,000 active; AID 434962;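 active means percent inhibition above the average of all tested compounds plus 3 SD, set per screening campaign, cut at about 16% in these data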;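 further: IDE supplied by intact live HEK cells; FP after avidin binding of uncleaved biotin substrate so inhibition keeps polarization high; 0% = DMSO wells and 100% = 60 µM reference IDE inhibitor Ii1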
CHT allo act – allosteric activators of human choline transporter CHT. Q9GZV3. CHT-expressing cells, membrane potential dye, choline EC20; hits give high values; LV-AA mutant CHT in HEK293 cells. B-score at 10 µM. 0.49% of 310,000 active. AID 488977;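 active means initial fluorescence not abnormally high and integrated response B-score, plate-corrected, over 3 SD above library mean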
IDE act – IDE (human) activation, cell-based; 0.073% of 340,000 active; activation, % at 5.96 µM; HEK cells, FAbeta-B cleavage, fluorescence polarization; 0% vehicle, 100% cell-free pure enzyme wells;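 active means activation above the mean of all tested compounds plus 3 SD, set per screening campaign, cut at about 17% in these data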
IDE inh confirm – confirmation of human insulin-degrading enzyme inhibitors in cells; shares compounds with IDE cell inh; HEK cells, FAbetaB cleavage, fluorescence polarization; inhibition, % at 5.59 µM; 51% of 1,200 active;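 active means mean inhibition across triplicate wells above the cutoff set by the earlier primary insulin-degrading enzyme screen, cut at about 16% in these data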;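 further: 0% = DMSO wells and 100% = 60 µM reference IDE inhibitor Ii1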
HEK293 tox – HEK cell cytotoxicity, counter-screen for IDE inhibitors; shares compounds with IDE cell inh; HEK293 cytotoxicity, ATP luminescence; inhibition, % at 5.59 µM; 28% of 1,200 active; in the data active means inhibition above about 22%;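 further: 0% = vehicle wells and 100% = reference cytotoxic drug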
Active calls of the source: *; i = inactive; . = no result given. The list is not random: actives were taken first. Their share in the collection is about 2.7%.

SMILES	CHT block	ANO1 activ	ANO1 block	IDE cell inh	CHT allo act	IDE act	IDE inh confirm	HEK293 tox
Cc1ccc(S(=O)(=O)Nc2nc(-c3ccc(F)cc3)cs2)cc1	i	i	i	3	i	4	.	.
Cn1nccc1C(=O)N/N=C/c1c(O)ccc2ccccc12	i	i	i	16*	i	-17	22*	111*
O=C(NN=Cc1ccccc1C(=O)O)c1ccc(NS(=O)(=O)c2cccs2)cc1	.	i	.	1	.	1	.	.
CCCOc1ccc(-c2nc(N3CCN(CC)CC3)c3ccccc3n2)cc1	i	i	i	2	i	-3	.	.
O=C1NC(=S)N(C(=O)c2ccc(F)cc2)/C1=C/c1ccccc1	i	i	i	28*	i	-24	32*	13
O=C(O)C1CCN(C(=O)CSc2nc3ccccc3c(=O)n2-c2ccc(Cl)cc2)CC1	i	i	i	0	i	1	.	.
COC(=O)C1=C(CS(=O)(=O)c2ccccc2)NC(=O)NC1c1ccc(OC)c(OC)c1 (configuration not stated)	i	i	i	3	i	3	.	.
O=C(O)CC12CC3CC(C1)CC(n1ncc(NCc4ccccc4Cl)c(Cl)c1=O)(C3)C2	i	i	i	39*	i	-36	20*	9
CN(CCc1ccccn1)c1ccccc1	.	i	.	.	.	4	.	.
CCOC(=O)C1=C(C)Nc2ccccc2N=C1NC(=O)c1oc2ccccc2c1COC	.	i	.	4	.	4	.	.
CN1C2CCC1/C(=C/c1cccn1C)C(=O)/C2=C\c1cccn1C	i	i	i	44*	i	-43	72*	19
Cc1cc(C)cc(C(=O)Nc2ccc(NC(=O)c3cccs3)cc2)c1	i	i	i	19*	i	-25	11	15
COc1cc(-c2cc(=O)c3ccccc3o2)ccc1O	i	i	i	25*	i	-21	24*	17
COc1cccc(C2=CC(c3ccc(N(C)C)cc3)n3nnnc3N2)c1 (configuration not stated)	i	i	i	44*	i	-27	37*	39*
CCNC(=S)Nc1ccc(N2CCCCC2)cc1	i	i	i	-3	i	4	.	.
CCCCC[C@H]1CN(C2CCCCC2)C(=O)[C@@H]1CC(=O)NCc1ccccc1	i	i	i	3	i	-1	.	.
O=C(CN(C(=O)CNC(=O)c1cccs1)c1ccccc1F)NC1CCCC1	i	i	i	-1	i	-1	.	.
Cn1c(SCc2nc(-c3ccccc3)no2)nnc1-c1cccs1	i	i	i	12	i	-12	.	.
CCc1cccc(N(C(=O)c2csnn2)C(C(=O)NC2CCCCC2)c2cccnc2)c1 (configuration not stated)	i	i	i	6	i	-1	.	.
COc1cc(C=C(c2nc3ccccc3s2)c2nc3ccccc3s2)ccc1O	i	-6.7*	i	27*	i	-44	59*	13
Cc1cc(NC(=O)c2ccccc2)ccc1NC(=O)Cc1ccccc1	i	i	i	-3	i	4	.	.
Cc1c(NC(=O)c2cc3c(s2)-c2ccccc2OC3)cccc1[N+](=O)[O-]	i	i	i	27*	i	-9	2	39*
CCCCn1nnnc1SCC(=O)NC1CCCCC1	i	i	i	-4	i	5	.	.
CC(=Nc1ccc(C)cc1)c1sc2ccccc2c1O	i	i	i	25*	i	-46	44*	19
Cn1nc(N)c2c(-c3ccc(Cl)cc3)c(C#N)c(N)nc21	i	i	i	16*	i	-7	4	7
SMILES	CHT block	ANO1 activ	ANO1 block	IDE cell inh	CHT allo act	IDE act	IDE inh confirm	HEK293 tox
Cc1[nH]n(-c2ccccc2)c(=S)c1C=Nc1ccc([N+](=O)[O-])cc1	i	i	i	20*	i	-33	3	18
Cc1nc(Nc2nc(CSc3nc4ccccc4[nH]3)cc(=O)[nH]2)nc2ccccc12	i	i	i	45*	i	-38	10	42*
C=CCn1cc(/C=C/c2cc[n+](C)cc2)c2ccccc21	i	i	i	22*	i	-18	67*	85*
CCCCN(C)C(=S)Nc1ccc2nc(N3CCN(CC)CC3)cc(C)c2c1	i	i	i	0	i	8	.	.
Cc1ccc(C(=O)N/N=C/c2c(O)ccc3ccccc23)cn1	i	i	i	64*	i	-68	105*	96*
Cc1ccc(NC(=O)NC2CC(=O)N(c3ccc4c(c3)OCCO4)C2)c(C)c1 (configuration not stated)	i	i	i	-1	i	4	.	.
CCCCCc1cc(=O)oc2c(C(CCN3CCCCC3)c3ccc(OC)cc3)c(OC)cc(OC)c12 (configuration not stated)	i	i	i	-1	i	15	.	.
CC1=CC(C)(C)Nc2ccc(OC(=O)CN3C(=O)CCC3=O)cc21	i	i	i	26*	i	-14	32*	92*
COc1ccc(OCC(=O)Nc2cccc(S(=O)(=O)N(C)c3ccccc3)c2)c([N+](=O)[O-])c1	.	i	.	1	.	4	.	.
S=C(Nc1ccccc1)Nc1ccc(Cl)cc1Cl	i	i	i	2	i	4	.	.
CCC(C)[C@H](NC(=O)N1CC(=O)Nc2ccccc21)C(=O)N1CCC(C(=O)O)CC1 (some centres not stated)	i	i	i	-7	i	6	.	.
Cc1ccc2c(c1)C1NC(=S)NC(C)(O2)C1C(=O)Nc1ccc(Cl)cc1 (configuration not stated)	i	i	i	17*	i	-12	9	13
COc1ccc(N(CC(=O)N2CCN(c3ccc(Cl)cc3)CC2)S(=O)(=O)c2c(C)n[nH]c2C)cc1	i	i	i	18*	i	-16	8	19
Cc1c(O)c2c3c(cccc3c1O)C(=O)N(c1ccccc1)C2=O	i	i	i	60*	i	-54	87*	9
COC(=O)c1ccc(C2C(C#N)=C(N)Oc3cc(O)ccc32)cc1 (configuration not stated)	i	i	i	24*	i	0	3	8
